Data from PubChem BioAssay AID720706 (Broad Institute, 2013).
Hit rate of the full screen: of about 350,000 compounds, about 5,500 (1.6%) were called active.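 How the source made its calls: active means significant combined selectivity score with lowered wild-type GFP, culture density cut under 30%, mutant RFP and density less affected; inactive means any of these conditions unmet.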 This excerpt belongs to a sample that is enriched for actives.

assay: GFP drop in mixed WT/humanized-ribosome E. coli culture – GFP/RFP fluorescence, OD600, single point, bacterial rRNA inhibitor project, primary screen (AID 720706); conditions: E. coli WT GFP vs humanized-ribosome RFP mutants, 24 h; GFP signal change (wild-type ribosome): stronger effect = lower value, DMSO median 0, no signal -100; OD600 change: measured here: OD600 growth, DMSO median 0, no signal -100; RFP signal change: measured here: RFP humanized mutant strains, DMSO median 0, no signal -100, concentration not given here

Row | SMILES | GFP signal change (wild-type ribosome) | OD600 change [%] | RFP signal change [%]
1 | Cn1nc(-c2ccc(Cl)cc2)c2cc(C(=O)NCc3ccco3)sc21 | -29.9% (inactive) | -25.9 | -16.6
2 | CC(C)(C)NC(=O)NC(=O)COC(=O)Cc1c(F)cccc1Cl | -13.1% (inactive) | -4.75 | 3.43
3 | CCOc1ccc(C2C3=C(CCCC3=O)N(CC(=O)O)C3=C2C(=O)CCC3)cc1 | 17.4% (inactive) | 6.44 | -0.227
4 | CC12CCC(=O)C=C1CCC1C2C(O)CC2(C)C1CCC2(O)C(O)CO (configuration not stated) | 8.19% (inactive) | 4.56 | 4.01
5 | COc1ccc(NS(=O)(=O)c2ccc(Oc3c(C#N)cccc3C#N)cc2)cc1 | -33% (active) | -6.7 | -3.93
6 | COc1cccc(C(=O)NNC(=O)/C=C/c2ccccc2)c1 | 6.18% (inactive) | 10.2 | 3
7 | CO[C@@H]1CN(C)C(=O)c2ccc(NC(=O)Nc3cc(F)ccc3F)cc2OC[C@@H](C)N(C)C[C@@H]1C | -5.36% (inactive) | -19.5 | 0.48
8 | O=C(NNC(=O)c1ccc2ccccc2c1)c1ccc(Cl)cc1 | 2.13% (inactive) | 11.3 | -2.59
9 | CN1CCCCN2[C@H](CO)[C@H](c3ccc(-c4ccc(F)cc4)cc3)[C@@H]2C1 | 3.95% (inactive) | 2.06 | -2.51
10 | COc1ccccc1C(=O)NCCC(=O)NCC(c1ccco1)N1CCCCC1 (configuration not stated) | 3.93% (inactive) | 11.1 | 2.81
11 | C[C@@H]1CCCCO[C@H](CN(C)C)[C@H](C)CN([C@@H](C)CO)C(=O)c2cc(NS(=O)(=O)c3cn(C)cn3)ccc2O1 | 3.31% (inactive) | 6.19 | -1.01
12 | COc1ccc(Br)cc1/C=N/Nc1ccc(S(=O)(=O)Nc2ccccc2C(=O)O)cc1[N+](=O)[O-] | -24.6% (active) | 15.1 | -1.87
13 | CC(C)NC(=O)N[C@@H]1CC[C@H](CC(=O)NC2Cc3ccccc3C2)O[C@H]1CO | 1.59% (inactive) | 0.47 | -1.63
14 | CC(=O)O[C@]1(C(C)=O)CC[C@H]2[C@@H]3C=C(C)C4=CC(=O)CC[C@]4(C)[C@H]3CC[C@@]21C | -55.8% (inactive) | -76.8 | -10.6
15 | C[C@H](CO)N1C[C@H](C)[C@@H](CN(C)C(=O)c2ccncc2)Oc2cc(/C=C/c3ccccc3)ccc2S1(=O)=O | -0.655% (inactive) | -10 | 0.748
16 | CN1c2ccc([N+](=O)[O-])cc2C(C)(C)C12C=Cc1cc(C(=O)O)ccc1O2 (configuration not stated) | -34.2% (active) | -21.4 | -10.7
17 | COc1ccc2c3c([nH]c2c1)[C@@H](CO)N(C(=O)c1ccccc1)CC31CCN(C(=O)Nc2cccc(F)c2)CC1 | -4.87% (inactive) | -13.4 | 1.11
18 | O=C(C[C@H]1C=C[C@H](NC(=O)C2CCC2)[C@H](CO)O1)NCCCN1CCOCC1 | 1.78% (inactive) | 4.36 | -0.385
19 | CC(=O)C12CC(C)=C(C)CC1CC1C3CCC4=CC(=O)CCC4(C)C3CCC12C (configuration not stated) | -17.6% (active) | 7.85 | 5.44
